Screens deposited in PubChem by National Center for Advancing Translational Sciences (NCATS).
VP16 counter: Gal4-VP16 reporter inhibition counter-screen | Drosophila S2 Gal4-VP16 UAS-luciferase, luminescence, 20 h | Potency, µM (highest dose often 53.6 µM), actives largely listed as inhibitors | hit rate 3.5% among 310,000 | AID 2546;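 note: Gal4-VP16 expression switched on by copper sulfate through the metallothionein promoter; nearly all actives have a fitted effect of over 50% in size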
Giardia killer: kills Giardia lamblia; hit rate 0.15% among 340,000; activity change, % at 7.66 µM, hits read low; Giardia lamblia trophozoite viability; in the data active = activity change below about -80%; inconclusive = between about -30% and that limit;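 note: parasites exposed to compound for two days anaerobically before the ATP read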
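Anaerobic 48 hrs incubation at 37 deg C of 100 trophozoites/well with test compounds; ATPLite 1-Step luminescence, 15-30 min RT, reports cellular ATP as viability.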
MCF10A rerep: induces DNA re-replication in MCF 10a normal breast cells; MCF 10A DNA re-replication, Hoechst nuclear intensity, 48 h; Potency, µM (titrated, usually from 46.1 µM), usual class: activators; hit rate 2.9% among 350,000; AID 624296; note: nearly all actives have a fitted effect of over 50% in size
RORg inh: inhibitors of mouse ROR gamma transcriptional activity; P51450; Drosophila S2 Gal4-RORgamma UAS-luciferase reporter, 20 h; Potency, µM (titrated, usually from 53.6 µM), hits mostly inhibitors; hit rate 5.4% among 310,000; AID 2551; note: nearly all actives have a fitted effect of over 60% in size
Target sequence (P51450 whole entry, looked up, the tested form may be a part): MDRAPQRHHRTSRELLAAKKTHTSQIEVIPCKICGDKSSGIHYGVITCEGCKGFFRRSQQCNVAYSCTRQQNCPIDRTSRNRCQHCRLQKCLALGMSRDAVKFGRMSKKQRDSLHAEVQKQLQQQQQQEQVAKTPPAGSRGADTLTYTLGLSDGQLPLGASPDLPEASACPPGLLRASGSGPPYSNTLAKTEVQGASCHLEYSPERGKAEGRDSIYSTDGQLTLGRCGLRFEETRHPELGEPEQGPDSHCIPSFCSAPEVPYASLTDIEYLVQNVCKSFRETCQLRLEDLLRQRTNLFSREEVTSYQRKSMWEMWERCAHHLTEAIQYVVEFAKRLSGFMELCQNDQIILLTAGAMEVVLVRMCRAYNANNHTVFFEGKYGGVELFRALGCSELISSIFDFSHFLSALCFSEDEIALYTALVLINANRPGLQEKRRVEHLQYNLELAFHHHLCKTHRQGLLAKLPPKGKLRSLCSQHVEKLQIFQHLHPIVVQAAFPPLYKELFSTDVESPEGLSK
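Drosophila Schneider cells stably carrying a metallothionein-driven Gal4 DBD–ROR gamma fusion and a UAS-Photinus luciferase reporter were exposed to compound for 1 hr, then induced with copper sulfate (700 uM final) for 20 hr at ambient temperature before luminescence reading.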
SW480 rereplic: DNA re-replication induction in SW480 cells; SW480 DNA re-replication, Hoechst DNA content imaging, 48 h; Potency, µM (titrated, usually from 46.1 µM), hits mostly activators; hit rate 1.8% among 340,000; note: nearly all actives have a fitted effect of over 55% in size
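Quantitative HTS format with DMSO vehicle controls; 48 hr drug incubation at 37 C, then 40 min Hoechst staining and scanning imager measurement at 405 nm excitation.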
Chronic BCR inh: chronic active BCR signaling inhibition | ABC-DLBCL IkBa-CBG/CBR reporter, luminescence ratio, 4 h | Potency, µM (series often up to 46.1 µM), usual class: inhibitors | hit rate 0.05% among 340,000 | AID 493014; active = well fitted inhibition curve with a large enough effect in the signal ratio, with a control signal flat, not every such curve was filed as active; inconclusive = small, poorly fitted or top-dose-only effect, or effect the other way, or a change in a side signal; the % refers to the signal ratio
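Concentration-response series (up to 46 uM) were applied to TMD8 dual-reporter cells for 4 h at 37C with doxycycline. Green/red ratio, after filter-overlap correction, defined %Activity; red signal alone was normalised to basal cells and zero luminescence.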
Each line names hits and unclear results; the compound was inactive in the other large screens. Shown are actives, neighbours in structure and some others; about 8.3% of the full set was active somewhere. Unless noted, calls come from the whole dose curve; as a rule, active = well fitted curve in the direction sought with a large enough effect; inconclusive = small, poorly fitted or top-dose-only effect, or another doubt; inactive = no such curve, though single readings can be large; an effect the other way counts as inactive or inconclusive.

O=C(Cc1c(O)c2ccccc2oc1=O)c1ccc(C(F)(F)F)cc1	none
O=c1ccc2ccc(Oc3ccc([N+](=O)[O-])cc3[N+](=O)[O-])cc2o1	VP16 counter inconclusive, MCF10A rerep inconclusive, RORg inh 10µM, SW480 rereplic inconclusive, Chronic BCR inh inconclusive (no result: Giardia killer)
COc1ccc(CCn2c(-c3ccc(C(C)(C)C)cc3)n[nH]c2=S)cc1OC	RORg inh 3.2µM
CC(C)(C)C(=O)NC(=S)Nc1ccc(C(F)(F)F)cc1	VP16 counter inconclusive, RORg inh 4.47µM
CC(C1CC1)N(Cc1ccccc1)C(=S)Nc1ccccc1Cl (centres undefined)	VP16 counter inconclusive, MCF10A rerep inconclusive, RORg inh 10µM
Fc1ccccc1NC(=S)NCCc1cccc(Cl)c1	VP16 counter 10µM, RORg inh 7.1µM, Chronic BCR inh inconclusive
COc1ccccc1Nc1nc(NCc2ccco2)c2ccccc2n1	VP16 counter inconclusive, MCF10A rerep 23µM
Oc1c(Cl)cc(Cl)cc1/C=N/c1nc(-c2ccc(Cl)cc2)cs1	MCF10A rerep inconclusive
C=CCn1c(NCc2ccccc2OC)nc2ccccc21	RORg inh inconclusive, Chronic BCR inh inconclusive
COc1ccc(CN2C(=O)/C(=C/c3ccncc3)SC2=S)cc1	VP16 counter inconclusive, MCF10A rerep 23.1µM, RORg inh inconclusive, SW480 rereplic inconclusive, Chronic BCR inh inconclusive
O=C(CCCN1C(=O)/C(=C/c2ccccc2Cl)SC1=S)NNC(=O)c1ccccc1Cl	VP16 counter 2.8µM, MCF10A rerep inconclusive, RORg inh 1µM, Chronic BCR inh inconclusive
COc1ccc(-c2cc(-c3cc(F)ccc3O)[nH]n2)cc1OC	VP16 counter inconclusive, MCF10A rerep inconclusive, Chronic BCR inh inconclusive
CCC(=O)NC(=S)NNC(=O)c1ccccc1[N+](=O)[O-]	RORg inh 18µM
COc1ccc(OC)c(/C=C/c2nc3ccccc3[nH]c2=O)c1	MCF10A rerep 13µM, SW480 rereplic 21µM, Chronic BCR inh inconclusive
CC(=O)NC(CC(=O)NNC(=O)C(C)Oc1ccccc1F)c1ccccc1 (centres undefined)	Chronic BCR inh inconclusive (no result: VP16 counter, RORg inh)
O=[N+]([O-])c1ccc(/C=N/n2c(-c3cccnc3)n[nH]c2=S)cc1	none
O=C(CSc1ncccn1)N1CCCCCC1	none (no result: VP16 counter, RORg inh)
COc1ccc2[nH]c3c(c2c1)CCN1C(=O)C(CC(=O)NCc2ccco2)C[C@H](C(=O)N2CCCCC2)[C@@]31CCc1ccccc1 (some centres undefined)	none (no result: VP16 counter, RORg inh)
CC(C)(C)C(=O)OCCNc1nc(-c2ccccc2)nc2ccccc12	RORg inh inconclusive, Chronic BCR inh inconclusive
COc1cccc(NC(=O)c2sc3nc(N4CCOCC4)c4c(c3c2N)CCCC4)c1	MCF10A rerep 2.3µM, Chronic BCR inh inconclusive
CC1CC1c1ccc(/C=C(\C#N)C(=O)Nc2ccccc2Cl)o1 (centres undefined)	MCF10A rerep 16.4µM, RORg inh inconclusive
O=C(Nc1ccc(Oc2ccccc2)nc1)C1CCCCN1Cc1ccco1 (centres undefined)	MCF10A rerep 1.8µM, SW480 rereplic 2.9µM, Chronic BCR inh inconclusive
COc1ccc(Nc2nc(N)nc(CSC(=S)N3CCCCC3C)n2)cc1 (centres undefined)	MCF10A rerep inconclusive, RORg inh 13µM, SW480 rereplic inconclusive, Chronic BCR inh inconclusive
COc1ccc(COC(=O)N/N=C2/C[C@@H](O)[C@@H](O)[C@@H]3[C@@H]4C(=O)N(Cc5ccccc5)C(=O)[C@H]4CC[C@@H]23)cc1	none (no result: Giardia killer, MCF10A rerep, SW480 rereplic, Chronic BCR inh)
COc1ccc(Cc2[nH]n3c(=O)c(Cl)c(C)nc3c2-c2ccccc2)cc1	MCF10A rerep inconclusive, SW480 rereplic inconclusive
O=C(N/N=C/c1cn(-c2ccccc2)nc1-c1cc2ccccc2o1)c1ccccc1Br	VP16 counter 5µM, MCF10A rerep inconclusive, RORg inh inconclusive, Chronic BCR inh inconclusive
CC(C)Cc1ccc(C(=O)Nc2ccc(Cc3ccncc3)cc2)o1	RORg inh inconclusive
CCCC(c1nnnn1Cc1ccco1)N1CCN(c2ccccc2)CC1 (centres undefined)	none
COc1ccc2nc(N(Cc3cccnc3)C(=O)c3ccco3)sc2c1	none (no result: VP16 counter, Giardia killer, MCF10A rerep, RORg inh, SW480 rereplic)
COc1ccc(S(N)(=O)=O)cc1C(=O)OCC(=O)NC(C)(C#N)C1CC1 (centres undefined)	Chronic BCR inh inconclusive (no result: VP16 counter, RORg inh)
CC(=O)C[C@@H](O)CC(=O)[C@@H]1OC(=O)CCCCC/C=C/Cc2ccccc21	SW480 rereplic inconclusive (no result: VP16 counter, RORg inh)
